TEAD-YAP block: TEAD-YAP interaction inhibition | HEK-TIYL cells, TEAD-Gal4/YAP UAS-luciferase luminescence | inhibition, % at 9.12 µM | 640,000 tested, 1.4% active | AID 1259422; in the data active means inhibition above about 32%;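 further: 0% = median of test compound wells and 100% = reference inhibitor wells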
FBW7 activator: activators of human E3 ligase FBW7; Q969H0; AlphaScreen FBW7–phospho-cyclin E peptide binding, activator screen; normalized activity (activation), % at 26.1 µM; 650,000 tested, 0.13% active; AID 1259310; in the data active means normalized activity above about 1.9%;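 further: purified mutant Fbw7 with reduced substrate affinity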
Target sequence (Q969H0 whole entry, looked up): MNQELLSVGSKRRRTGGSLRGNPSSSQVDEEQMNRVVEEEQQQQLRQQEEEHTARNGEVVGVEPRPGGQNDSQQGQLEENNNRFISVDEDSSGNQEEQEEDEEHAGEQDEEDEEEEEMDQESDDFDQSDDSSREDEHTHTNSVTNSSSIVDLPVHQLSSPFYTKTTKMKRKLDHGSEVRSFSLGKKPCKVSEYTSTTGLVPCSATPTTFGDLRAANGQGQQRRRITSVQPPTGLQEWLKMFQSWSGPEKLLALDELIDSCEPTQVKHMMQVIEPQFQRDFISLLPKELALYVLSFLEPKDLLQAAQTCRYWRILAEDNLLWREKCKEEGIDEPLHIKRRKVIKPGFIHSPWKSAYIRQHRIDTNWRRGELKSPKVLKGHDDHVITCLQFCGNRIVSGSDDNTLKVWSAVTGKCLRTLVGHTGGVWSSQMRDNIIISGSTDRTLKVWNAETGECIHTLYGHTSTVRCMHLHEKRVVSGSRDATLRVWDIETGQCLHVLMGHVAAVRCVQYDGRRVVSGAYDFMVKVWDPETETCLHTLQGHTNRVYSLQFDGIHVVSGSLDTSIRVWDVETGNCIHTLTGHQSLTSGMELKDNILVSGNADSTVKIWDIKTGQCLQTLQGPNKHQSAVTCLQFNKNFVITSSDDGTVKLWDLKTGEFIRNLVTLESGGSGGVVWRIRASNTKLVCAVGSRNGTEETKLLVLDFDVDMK
GPR151 activ: human GPR151 activation | activation, % at 11.2 µM | Q8TDV0 | 650,000 tested, 1% active | PathHunter beta-arrestin GPR151 cells, luminescence; in the data active means activation above about 4.9%;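 further: 0% = median of compound wells and 100% = cells with positive control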
MITF primary: blocks human microphthalmia-associated transcription factor. AID 1259374. inhibition, % at 2.6 µM. 650,000 tested, 0.91% active. AlphaScreen MITF homodimerization, bead proximity signal. O75030; in the data active means inhibition above about 50%;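 further: 0% = vehicle wells with protein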
MITF inh conf: confirmation of human MITF inhibitors. AID 1259372. AlphaScreen MITF homodimerization, biotin/His-MITF beads. inhibition, % at 2.6 µM. 4,700 tested, 16% active. shares compounds with MITF primary;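 active means inhibition above a cutoff derived from the DMSO control wells, cut at about 28% in these data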;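 further: 0% = MITF dimer wells with DMSO only; inhibitors lower the bead chemiluminescence by keeping MITF from dimerizing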
AlphaScreen DR: optically interferes with AlphaScreen signal in dose response; shares compounds with MITF primary; AlphaScreen optical interference counterscreen, cell-free; IC50, µM; 480 tested, 6% active; call rule not given here
AlphaScreen intf2: optically interferes with AlphaScreen signal. shares compounds with MITF primary. LysRS AlphaScreen counterscreen, signal interference, triplicate. inhibition, % at 2.6 µM. 4,700 tested, 7.6% active;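 active means inhibition above a cutoff derived from the DMSO control wells, cut at about 30% in these data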
Active calls of the source: *; . = not tested or not shown. Hits are enriched below; roughly 3.5% of the tested compounds scored in any of these assays.

SMILES | TEAD-YAP block | FBW7 activator | GPR151 activ | MITF primary | MITF inh conf | AlphaScreen intf2 | others
COC(=O)C1=C(C(=O)c2ccccc2)C(c2cccc(O)c2)n2nnnc2N1 (stereo unspecified) | -5 | 0 | -2 | -3 | . | .
COc1ccc(Nc2nc3nonc3nc2Nc2ccc(OC)cc2)cc1 | 10 | 0 | 0 | -7 | . | .
O=C(c1ccc2nc(-c3ccco3)c(-c3ccco3)nc2c1)N1CCSCC1 | 15 | 0 | -1 | 87* | 72* | 7 | AlphaScreen DR=>6.5
O=C(NCCCn1ccnc1)c1ccc(OC2CCN(CCc3ccccc3)CC2)cc1 | 1 | 0 | 4 | 69* | -1 | -5
Cc1cccc(OCC(=O)N/N=C/c2ccc(O)c([N+](=O)[O-])c2)c1 | -3 | 0 | 1 | -3 | . | .
NCCNc1ccc([N+](=O)[O-])c(N2CCOCC2)c1 | 5 | 0 | -1 | -5 | . | .
CCC(C)C(NC(=O)C1CCC(C)CC1)C(=O)Nc1ccc(NC(C)=O)cc1 (stereo unspecified) | -14 | 0 | 1 | 5 | . | .
CCOc1ccc(C(=O)NCC2(c3cccs3)CC2)cc1 | -34 | 0 | 1 | 52* | -7 | -7
COc1ccc(OC)c(CN2CCC(N3CCCCC3)CC2)c1 | 8 | 0 | 0 | 52* | 10 | 9
O=C(CCCCC(=O)Nc1ccc(F)cc1)Nc1ccc(F)cc1 | 11 | 1 | -1 | 56* | 2 | 1
Cc1cc(C(C)(C)C)ccc1OCCN(C)C | 2 | 0 | 2 | 84* | 25 | 9
O=C(O)C1CSC(c2ccncc2)N1 (stereo unspecified) | -3 | 0 | 1 | 8 | . | .
O=C(NNC(=S)Nc1ccc(F)c(Cl)c1)c1ccccc1 | -20 | 0 | 0 | -1 | . | .
O=C1NC(=Nc2cccc(C(=O)O)c2)S/C1=C/c1cccc(O)c1 | 2 | 0 | -2 | 7 | . | .
COc1cc(CN2CCN(Cc3ccccc3Cl)CC2)cc2c1OCO2 | -2 | 0 | -1 | 76* | 15 | 12
O=S(=O)(O)c1ccc2ccc(S(=O)(=O)O)cc2c1 | -4 | 0 | 1 | 1 | . | .
CCOc1ccc(/C=C2\C(=O)ON=C2c2ccccc2)cc1 | -5 | 0 | 0 | 6 | . | .
c1ccc(CNc2nc(-c3ccccn3)nnc2-c2ccccc2)cc1 | 3 | -1 | 0 | 106* | 101* | 100*
NC(=O)Cn1nnc(-c2ccccc2NC(=O)C2CCCCC2)n1 | 2 | 0 | -1 | 84* | 12 | 11
CCc1ccccc1N(C(=O)c1cccc(C)c1)C1C=CS(=O)(=O)C1 (stereo unspecified) | -20 | 0 | 0 | -5 | . | .
COC(=O)c1ccccc1OCCCOc1cccc2cccnc12 | -37 | 0 | 0 | 68* | 4 | 17
C=C1C(C(=O)NCc2ccco2)C1C(=O)NCc1ccco1 (stereo unspecified) | 0 | 0 | 0 | 63* | 67* | 13 | AlphaScreen DR=>7.7
COC(=O)CCN1CCN(S(=O)(=O)c2ccc(OC)cc2)CC1 | 5 | 0 | 0 | 60* | -9 | -4
CC(C)c1cccc(OCCOCCNCCN)c1 | 3 | 0 | 0 | 51* | -21 | -1
O=C(Nc1cnn(CC(=O)N2CCCCC2CCn2cccn2)c1)c1ccccn1 (stereo unspecified) | 4 | 0 | 0 | 4 | . | .
SMILES | TEAD-YAP block | FBW7 activator | GPR151 activ | MITF primary | MITF inh conf | AlphaScreen intf2 | others
CCOc1cc(C)c(C(C)C)cc1S(=O)(=O)NCCOC | -3 | 0 | -2 | 3 | . | .
N#C/C(=C\c1nn(CCO)c(N)c1C#N)c1ccc(Cl)cc1Cl | -2 | 0 | 0 | 63* | -6 | -1
Cc1c(C(=O)O)[nH]c2c1C(=O)CC(c1ccc(Cl)cc1)C2 (stereo unspecified) | -2 | 0 | -1 | -7 | . | .
O=C(CN1CCN(c2ccccc2F)CC1)NCCC1=CCCCC1 | -6 | 0 | 0 | 68* | 12 | 11
CCOc1ccc(CN2CCN(Cc3ccc(OC)cc3OC)CC2)cc1 | 19 | 1 | 2 | 68* | 5 | -4
C=CCc1ccccc1OCCNCCOC | 2 | 0 | -2 | 52* | 7 | 7
O=[N+]([O-])c1ccccc1OCCCCN1CCCC1 | 0 | 0 | 0 | 13 | . | .
CCN(Cc1ccccc1)C(=O)C1CCN(Cc2cccc(OC)c2)CC1 | -4 | 0 | -2 | 52* | 12 | 8
CC(NC(=O)C(Cl)Cl)c1ccccc1 (stereo unspecified) | 7 | 0 | 0 | -4 | . | .
CCc1ccc(-n2c(=S)sc3c(=O)n(-c4ccc(C)cc4)c(SCC#N)nc32)cc1 | 5 | 0 | 0 | 0 | . | .
Cc1cc(NS(=O)(=O)C(C)C)ccc1N1CCCCC1=O | 1 | 0 | 2 | 4 | . | .
CN(C)CCCNCC(=O)NN(c1ccccc1)c1ccccc1 | 2 | 0 | 1 | 64* | -7 | -2
c1ccc(-c2cc(NCCCn3ccnc3)nc(-c3cccnc3)n2)cc1 | 15 | -1 | 1 | 53* | 24 | 39*
CC(C)COc1ccc2c(c1)Sc1ccccc1N2CCN(C)C | 3 | 0 | 1 | 54* | 21 | 20
COc1ccc(NC(=O)c2oc3ccccc3c2NC(=O)CC2CCCCC2)c(OC)c1 | 8 | 0 | 0 | -5 | . | .
CN(Cc1ccccc1)S(=O)(=O)c1ccc(NC(=O)/C=C/c2ccc(F)cc2)cc1 | 3 | 0 | -1 | -6 | . | .
CCc1ccc(NC(=O)c2cc3nc(-c4ccco4)cc(C(F)(F)F)n3n2)cc1 | 1 | 0 | 0 | -3 | . | .
COc1ccccc1-c1cc(C(F)(F)F)nc(S(=O)(=O)CCCC(=O)Nc2ccc(F)c(Cl)c2)n1 | -1 | 0 | 1 | 54* | -9 | -2
O=C(Nc1ccc(Oc2ccccc2)cc1)c1cn2ccsc2n1 | -52 | 0 | -1 | 18 | . | .
CCN1C(=O)C(C)(C)COc2cc(NC(=O)Nc3cc(OC)cc(OC)c3)ccc21 | -4 | 0 | 0 | 2 | . | .
COc1cc(C(C[N+](=O)[O-])c2c(N)n(C)c(=O)n(C)c2=O)ccc1OCc1ccccc1 (stereo unspecified) | -1 | 0 | 0 | 1 | . | .
CN1CCN(CCS(=O)(=O)OCC(F)(F)C(F)F)CC1 | 0 | 0 | 2 | 77* | 11 | -3
CCOc1ccc(CN2CCN(Cc3ccc(OC)c(OCc4ccccc4)c3)CC2)cc1 | 16 | 0 | 1 | 69* | -10 | 5
O=C1NC(c2ccccc2O)C(C(=O)c2ccccc2)C(O)(C(F)(F)F)N1 (stereo unspecified) | 4 | 0 | 0 | 4 | . | .
CCC(Nc1ccc(Br)cc1)C(=O)N/N=C/c1ccc([N+](=O)[O-])cc1 (stereo unspecified) | 9 | 0 | 2 | 4 | . | .
CCOC(=O)/C(C#N)=C/c1ccc(OC(=O)c2ccccn2)cc1 | 17 | -1 | -3 | 61* | 26 | 54*
CCN(CCN(C)C)Cc1ccc(F)cc1 | -4 | 0 | 0 | 60* | 28* | -3 | AlphaScreen DR=>6.5
S=C(c1cn(CCOc2ccccc2)c2ccccc12)N1CCCC1 | -9 | 0 | 0 | -2 | . | .

Assay outcomes from PubChem.
